The source of these data is PubChem BioAssay (NCI).

Molecules are shown by their SMILES. The panel holds about 79,000 compounds, 15% with a hit somewhere; the sample as a whole holds those more often. A number with no mark means an inactive call. Calls of active or inactive are those of the source. No stated cut-off is given here; in the data, active means growth inhibition above about 70%; inactive means the rest.

A short description of test [1]: NCI Yeast Anticancer Drug Screen. Data for the rad50 strain (AID 155).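 Further: 0% = growth of vehicle-only cultures of the same strain.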 The note with it: S. cerevisiae rad50 strain growth inhibition, hits give high values. Put shortly:
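Readout: growth inhibition relative to vehicle-treated cultures. Compound exposure was carried out in a genetically defined yeast strain deficient in DNA damage repair.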

Test [2] can be described thus: NCI Yeast Anticancer Drug Screen. Data for the mec2-1 strain (AID 157). The following applies: S. cerevisiae mec2-1 strain, hits give high values. In outline: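 Mutant yeast (mec2-1) grown with compound; growth inhibition relative to vehicle control reported.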
Test [3] is described as follows: NCI Yeast Anticancer Drug Screen. Data for the sgs1 mgt1 strain (AID 161).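 Further: 0% = growth of cultures given vehicle only.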 The following applies: S. cerevisiae sgs1 mgt1 strain, hits give high values. Put shortly:
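This yeast growth screen uses a strain with defined DNA-repair lesions; compound-treated growth is compared with vehicle-treated growth.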

Test [4] can be described thus: NCI Yeast Anticancer Drug Screen. Data for the cln2 rad14 strain (AID 165).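 Further: 0% = growth equal to vehicle treated cultures.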 The note with it: S. cerevisiae cln2 rad14 strain, hits give high values. In outline:
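Readout is yeast growth inhibition versus vehicle-treated controls, using a strain with cln2 and rad14 alterations exposed to compound.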

Test [5] is described as follows: NCI Yeast Anticancer Drug Screen. Data for the bub3 strain (AID 167). The following applies: S. cerevisiae bub3 mutant strain, hits give high values. In outline:
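Readout: yeast growth inhibition, expressed relative to vehicle-only wells. The test organism is a mutant strain from a panel with lesions in DNA repair or checkpoint genes.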

The nature of test [6]: NCI Yeast Anticancer Drug Screen. Data for the mlh1 rad18 strain (AID 175). The following applies: S. cerevisiae mlh1 rad18 strain growth inhibition, hits give high values. In outline: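 Genetically defined yeast (DNA repair-deficient) exposed to compounds; growth inhibition determined relative to vehicle.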
Setting [7] is: at 5.0 µM (retest, dose inferred, filed as 0.5).
Setting [8] is: at 50.0 µM (retest, dose inferred, filed as 5.0).

In the case of `CCCCC#C[I+]c1ccccc1`, the growth inhibition in test [1] (setting [7]) is 66%; in test [1] (setting [8]), 66%; in test [1] (at 50.0 µM) it was 90.5% (active); in test [2] (setting [7]) it was 46%; in test [2] (setting [8]), 46%; in test [2] (at 50.0 µM) it was 93% (active). In addition, the growth inhibition in test [3] (setting [7]) is 54%; in test [3] (setting [8]) it was 54%; in test [3] (at 50.0 µM), 93.2% (active); in test [4] (setting [7]), 58%; in test [4] (setting [8]), 58%; in test [4] (at 50.0 µM), 91.2% (active). The growth inhibition in test [5] (setting [7]) was 32%; in test [5] (setting [8]) it was 32%; in test [5] (at 50.0 µM) it was 87.5% (active); in test [6] (setting [7]) it was 65%; in test [6] (setting [8]), 65%; in test [6] (at 50.0 µM), 89.3% (active).

With `COC(=O)C1c2cc3c(c(O)c2CCC1(C)O)C(=O)c1c(O)cc2c(c1C3=O)OC1OC2(C)C(O)C(N(C)C)C1O` (stereo not given), the growth inhibition in test [1] (setting [7]) was 19%; in test [1] (setting [8]) it was 63%; in test [1] (at 50.0 µM), 91.9% (active); in test [2] (setting [7]), 28%; in test [2] (setting [8]), 59%; in test [2] (at 50.0 µM) it was 86.3% (active). Further, the growth inhibition in test [3] (setting [7]) is 12%; in test [3] (setting [8]), 58%; in test [3] (at 50.0 µM) it was 92.6% (active); in test [4] (setting [7]), 15%; in test [4] (setting [8]), 73% (active); in test [4] (at 50.0 µM), 69.3%. Further, the growth inhibition in test [5] (setting [7]) was 72% (active); in test [5] (setting [8]) it was 90% (active); in test [5] (at 50.0 µM) it was 83.8% (active); in test [6] (setting [7]) it was 36%; in test [6] (setting [8]) it was 98% (active); in test [6] (at 50.0 µM), 93% (active).

`CC(=O)Nc1ccc2c(c1)C(=Nc1ccc(F)cc1)c1ccccc1-2`: the growth inhibition is 7% in test [1] (setting [7]); 83% (active) in test [1] (setting [8]); 54.1% in test [1] (at 50.0 µM); 0% in test [2] (setting [7]); 84% (active) in test [2] (setting [8]); 4.35% in test [2] (at 50.0 µM). For the same compound, the growth inhibition was 2% in test [3] (setting [7]); 62% in test [3] (setting [8]); 14.3% in test [3] (at 50.0 µM); -1% in test [4] (setting [7]); 74% (active) in test [4] (setting [8]); 40.4% in test [4] (at 50.0 µM). The growth inhibition in test [5] (setting [7]) was -4%; in test [5] (setting [8]), 47%; in test [5] (at 50.0 µM), 45.4%; in test [6] (setting [7]), 0%; in test [6] (setting [8]) it was 94% (active); in test [6] (at 50.0 µM), 50.7%.

As for `CCCCN(CCCC)CC(O)c1cc(-c2ccc(Cl)cc2)nc2c(C)cccc12` (stereo not given), the growth inhibition in test [1] (setting [7]) was 0%; in test [1] (setting [8]) it was 94% (active); in test [1] (at 50.0 µM), 98% (active); in test [2] (setting [7]), 2%; in test [2] (setting [8]), 95% (active); in test [2] (at 50.0 µM), 97.3% (active). The growth inhibition in test [3] (setting [7]) is 19%; in test [3] (setting [8]) it was 96% (active); in test [3] (at 50.0 µM) it was 98.4% (active); in test [4] (setting [7]), -4%; in test [4] (setting [8]), 91% (active); in test [4] (at 50.0 µM), 95.8% (active). The growth inhibition in test [5] (setting [7]) is -7%; in test [5] (setting [8]) it was 94% (active); in test [5] (at 50.0 µM), 89.8% (active); in test [6] (setting [7]), 7%; in test [6] (setting [8]), 95% (active); in test [6] (at 50.0 µM), 95.9% (active).

For the compound `CC(=O)OCc1ccc2c(c1)C(O)NC(=O)O2` (stereo not given), the growth inhibition in test [1] (setting [7]) was 8%; in test [1] (setting [8]), 45%; in test [1] (at 50.0 µM) it was 36%; in test [2] (setting [7]) it was 2%; in test [2] (setting [8]) it was 13%; in test [2] (at 50.0 µM) it was 21.9%. For the same compound, the growth inhibition is 13% in test [3] (setting [7]); 69% in test [3] (setting [8]); 51.8% in test [3] (at 50.0 µM); -5% in test [4] (setting [7]); 18% in test [4] (setting [8]); 16.2% in test [4] (at 50.0 µM). The growth inhibition in test [5] (setting [7]) was 0%; in test [5] (setting [8]), -7%; in test [5] (at 50.0 µM), -23.1%; in test [6] (setting [7]) it was 43%; in test [6] (setting [8]), 88% (active); in test [6] (at 50.0 µM), 55.6%.

For the compound `CS(=O)(=O)OCCN(CCOS(C)(=O)=O)c1ccc(C=Nc2ccc(-c3csc(-c4ccc(Cl)cc4)n3)cc2)cc1`, the growth inhibition in test [1] (setting [7]) was 37%; in test [1] (setting [8]) it was 92% (active); in test [1] (at 50.0 µM), 92.5% (active); in test [2] (setting [7]), 15%; in test [2] (setting [8]) it was 94% (active); in test [2] (at 50.0 µM), 94.4% (active). The growth inhibition was 36% in test [3] (setting [7]); 93% (active) in test [3] (setting [8]); 92.3% (active) in test [3] (at 50.0 µM); 6% in test [4] (setting [7]); 91% (active) in test [4] (setting [8]); 71.2% (active) in test [4] (at 50.0 µM). For the same compound, the growth inhibition in test [5] (setting [7]) was 1%; in test [5] (setting [8]), 61%; in test [5] (at 50.0 µM), 69.4%; in test [6] (setting [7]) it was 53%; in test [6] (setting [8]), 95% (active); in test [6] (at 50.0 µM) it was 95.2% (active).

As for `Clc1ccc(/C=N\Nc2c3ccccc3nc3ccccc23)cc1Cl`, the growth inhibition in test [1] (setting [7]) is -5%; in test [1] (setting [8]) it was 25%; in test [1] (at 50.0 µM), 71% (active); in test [2] (setting [7]), 13%; in test [2] (setting [8]) it was 21%; in test [2] (at 50.0 µM) it was 14.6%. In addition, the growth inhibition in test [3] (setting [7]) is 1%; in test [3] (setting [8]), 38%; in test [3] (at 50.0 µM), 58.4%; in test [4] (setting [7]), -3%; in test [4] (setting [8]), 4%; in test [4] (at 50.0 µM), 11.9%. In addition, the growth inhibition in test [5] (setting [7]) was 13%; in test [5] (setting [8]) it was 44%; in test [5] (at 50.0 µM), 28.1%; in test [6] (setting [7]), 1%; in test [6] (setting [8]) it was 57%; in test [6] (at 50.0 µM) it was 61.8%.

Take `Fc1ccc(C2SCc3nc4ccccc4n32)cc1Cl` (stereo not given): the growth inhibition in test [1] (setting [7]) was 32%; in test [1] (setting [8]) it was 78% (active); in test [1] (at 50.0 µM) it was 91.3% (active); in test [2] (setting [7]), 27%; in test [2] (setting [8]), 72% (active); in test [2] (at 50.0 µM) it was 93% (active). The growth inhibition in test [3] (setting [7]) was 37%; in test [3] (setting [8]), 90% (active); in test [3] (at 50.0 µM) it was 94.3% (active); in test [4] (setting [7]), 24%; in test [4] (setting [8]) it was 69%; in test [4] (at 50.0 µM), 92.5% (active). In addition, the growth inhibition in test [5] (setting [7]) was 33%; in test [5] (setting [8]), 88% (active); in test [5] (at 50.0 µM), 91.8% (active); in test [6] (setting [7]), 41%; in test [6] (setting [8]) it was 89% (active); in test [6] (at 50.0 µM), 92.1% (active).

As for `CCN(CC)CC(O)c1ccc2cc(Cl)c3ccccc3c2c1` (stereo not given), the growth inhibition in test [1] (setting [7]) is 15%; in test [1] (setting [8]), 99% (active); in test [1] (at 50.0 µM), 99.5% (active); in test [2] (setting [7]), 4%; in test [2] (setting [8]) it was 99% (active); in test [2] (at 50.0 µM) it was 99.5% (active). Also, the growth inhibition in test [3] (setting [7]) is 25%; in test [3] (setting [8]), 99% (active); in test [3] (at 50.0 µM), 99.6% (active); in test [4] (setting [7]) it was 8%; in test [4] (setting [8]), 99% (active); in test [4] (at 50.0 µM), 99.3% (active). For the same compound, the growth inhibition is 16% in test [5] (setting [7]); 98% (active) in test [5] (setting [8]); 99.5% (active) in test [5] (at 50.0 µM); 29% in test [6] (setting [7]); 99% (active) in test [6] (setting [8]); 99.6% (active) in test [6] (at 50.0 µM).

In the case of `Clc1ccc(C(CCc2ccc(Br)cc2)Cn2ccnc2)c(Cl)c1` (stereo not given), the growth inhibition in test [1] (setting [7]) was 94% (active); in test [1] (setting [8]), 99% (active); in test [1] (at 50.0 µM) it was 99.4% (active); in test [2] (setting [7]), 82% (active); in test [2] (setting [8]) it was 99% (active); in test [2] (at 50.0 µM), 99.5% (active). Besides, the growth inhibition is 87% (active) in test [3] (setting [7]); 99% (active) in test [3] (setting [8]); 59.7% in test [3] (at 50.0 µM); 72% (active) in test [4] (setting [7]); 99% (active) in test [4] (setting [8]); 99.5% (active) in test [4] (at 50.0 µM). Also, the growth inhibition in test [5] (setting [7]) is 91% (active); in test [5] (setting [8]) it was 99% (active); in test [5] (at 50.0 µM), 99.2% (active); in test [6] (setting [7]) it was 71% (active); in test [6] (setting [8]), 98% (active); in test [6] (at 50.0 µM) it was 99.5% (active).
